# Pf apPOL inh: Pf-apPOL DNA polymerase inhibition; Recombinant Pf-apPOL, molecular beacon fluorescence, 1.5 h; inhibition, % at 10 µM; 210,000 compounds, 0.25% hits
# mHTT CaM bind: disrupts binding of mutant huntingtin to calmodulin. P42858. AlphaScreen His-mHTT/GST-CaM binding, luminescence. inhibition, % at 15 µM. 190,000 compounds, 3.6% hits. AID 1671202;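 also: 0% = both proteins with DMSO and 100% = one protein alone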
# An asterisk follows results filed as active; i = inactive; nt = no result given; + = active, no number. An excerpt weighted towards active compounds, which were near 3.5% of everything screened. Rule as the data show it: active = inhibition above about 50%; inactive = the rest.
SMILES,Pf apPOL inh,mHTT CaM bind
O=C(COc1ccc([N+](=O)[O-])cc1)Nc1cccc(F)c1,-1,-5
O=C1/C(=C/c2ccc(F)cc2)Sc2ccccc21,-5,10
COc1ccc(C(=O)Nc2cccc(C)n2)c(OC)c1OC,0,-8
c1ccc(OCCCOc2ccccc2)cc1,-2,-124
COc1ccc2c(c1)CC(CNC(=O)c1ccccc1F)O2 (centres undefined),-1,6
COc1cccc(C2Nc3ccc(C(C)=O)cc3C3C=CCC32)c1OC (centres undefined),0,64*
O=C1c2ccccc2C(=O)C1(CO)c1ccc(F)cc1,0,13
CCOc1ccc(S(=O)(=O)N=C2C=C(Nc3cccc(C)c3)C(=O)c3ccccc32)cc1,2,82*
N#Cc1ccc(NC(=O)c2nn3c(c2Cl)NC(c2ccccc2)CC3C(F)(F)F)cc1 (centres undefined),3,-1
Cn1c(CN2CCN(C(=O)c3ccc([N+](=O)[O-])o3)CC2)nc2ccccc21,53*,-5
CCOc1ccc2c(c1)-c1c(sn(-c3ccc(C(C)C)cc3)c1=S)C(C)(C)N2,nt,76*
CC1=NN(c2ccccc2)C(=O)/C1=C/c1cccc(C(=O)O)c1,0,5
COc1ccc(C(=O)N2CCC(CCOc3ccccc3F)CC2)cn1,0,16
N#Cc1c(NC(=O)c2cc3cc([N+](=O)[O-])ccc3s2)sc2c1CCC2,-5,-5
CC(=O)C1=C(O)C(=O)N(CCO)C1c1ccc([N+](=O)[O-])cc1 (centres undefined),-3,-5
CCCCSc1nc2c(c(C(F)(F)F)c1C#N)CC(C)CC2 (centres undefined),nt,-88
COc1c(I)cc(C=C2C(=O)N(C)C(=O)N(C)C2=O)cc1[N+](=O)[O-],-3,19
Cc1ccc(NC(=O)N2CCC3(CC2)Nc2ccccc2-n2cccc23)cc1,-6,12
CCn1cnnc1C1CCCN(Cc2cn[nH]c2-c2ccccc2)C1 (centres undefined),6,-7
COc1ccc2[nH]c3ccc([N+](=O)[O-])cc3c(=O)c2c1,-2,2
COc1ccc2oc(=Nc3ccc(C#N)cc3)c(C(=O)NC(C)=O)cc2c1,-2,4
Cc1ccc(NC(=O)CSC2=C(C#N)C(c3cccs3)CC(=O)N2)cc1Cl (centres undefined),-1,-10
Cc1cc(Cl)nc(Cl)c1C(=O)NC(=O)Nc1ccc(F)cc1,-6,-3
Cc1ccc(/C=C2N=C(/C=C/c3ccccc3)OC\2=O)cc1,-5,3
O=[N+]([O-])c1cc(SCc2ccco2)c2c(C3OCCO3)nn(-c3ccccc3)c2c1,-2,78*
SMILES,Pf apPOL inh,mHTT CaM bind
O=C(Nc1ccc2c(c1)CCC2)N1CC2CC(NS(=O)(=O)c3ccccc3)C1C2 (centres undefined),-3,7
Cc1nnc(N2C(=O)C(O)=C(C(=O)c3ccco3)C2c2cccc(Oc3ccccc3)c2)s1 (centres undefined),-10,56*
Clc1ccc(C2Oc3ccccc3C3=C2C(c2cccs2)n2ncnc2N3)cc1 (centres undefined),-8,56*
Cc1ccc(NC(=O)c2cc3cc(Cl)ccc3oc2=N)cc1,-1,0
CC1Cc2ccccc2N1C(=O)c1ccc2nc(N3C(=O)CCC3=O)sc2c1 (centres undefined),-5,52*
CC1CCCCC1NC(=O)Nc1cn(C)c2ccccc12 (centres undefined),-1,-10
N#Cc1c(NC(=O)C(F)(F)F)sc2c1CCC2,-10,-1
Cn1c2ccc(Br)cc2c2nnc(SCCN3CCOCC3)nc21,-2,80*
COc1ccc2c(c1)N1CCN(c3ccccc3OC)CC1C(C(=O)NC1CC1)C2 (centres undefined),-2,59*
O=C(NCc1cccs1)C1CCc2nc(N3CCN(C(=O)C4CCC4)CC3)sc2C1 (centres undefined),1,3
Cc1ccccc1Cn1cnc2c1c(=O)n(C1CC1)c(=O)n2-c1ccccc1,-2,-2
COc1cc(OC)c(OC)cc1CNc1ccc(Br)cc1C,-2,76*
O=C(NCCCc1ccccc1)c1csc2c1CCCCC2,-1,-9
CCC(C)(C)C1CCc2c(sc(N)c2C#N)C1 (centres undefined),97*,nt
Cc1cc(OCC(=O)N2CCCCC2CCN2CCCC2)ccc1Cl (centres undefined),-10,14
CCc1nc2c(NC(=O)c3ccc(C)c(C)c3)cccn2n1,0,1
O=S(=O)(NCC#CCN1CCc2ccccc2C1)c1cccs1,0,-6
O=C(NC1CCCC1)c1ccc2ncc3c(=O)n(-c4ccc(Cl)cc4)[nH]c3c2c1,5,86*
Cc1ccc(-c2csc3ncnc(Nc4ccc(N5CCOCC5)cc4)c23)cc1,0,60*
Cc1cc(C)cc(OCC(=O)N2N=C(c3ccc(Cl)cc3)CC2(O)C(F)(F)F)c1 (centres undefined),-1,90*
CCOC1=NN(c2ccc([N+](=O)[O-])cc2)C(=O)/C1=C/c1ccccc1OC,-2,23
Cc1sc2cc(C(=O)N3CCN(C)CC3)[nH]c2c1CN1CCOCC1,-2,7
